Bioassay records as filed in PubChem BioAssay.
Shown are actives, neighbours in structure and some others; about 3.1% of the full set was active somewhere.
GDH-TPI inh: GDH-TPI coupling enzyme inhibitors, primary screen, artefact control for M. tuberculosis FBA inhibitor project, biochemical, absorbance, full deck | inhibition, % at 4.8 µM | GDH-TPI coupled enzyme counterscreen, NADH absorbance | hit rate 1.2% among 360,000; in the data active means inhibition above about 30%
FBA Mtb inh: Mtb FBA enzyme inhibitors, primary screen, biochemical, fluorescence, strain H37Rv. purified M. tuberculosis FBA, fluorescence read-out. hit rate 2.3% among 360,000. AID 588726, 2011. inhibition, % at 1 µM. Fructose-bisphosphate aldolase (Mycobacterium tuberculosis (strain ATCC 25618 / H37Rv)), …; in the data active means inhibition above about 27%
Target sequence (P9WQA3 whole entry, looked up): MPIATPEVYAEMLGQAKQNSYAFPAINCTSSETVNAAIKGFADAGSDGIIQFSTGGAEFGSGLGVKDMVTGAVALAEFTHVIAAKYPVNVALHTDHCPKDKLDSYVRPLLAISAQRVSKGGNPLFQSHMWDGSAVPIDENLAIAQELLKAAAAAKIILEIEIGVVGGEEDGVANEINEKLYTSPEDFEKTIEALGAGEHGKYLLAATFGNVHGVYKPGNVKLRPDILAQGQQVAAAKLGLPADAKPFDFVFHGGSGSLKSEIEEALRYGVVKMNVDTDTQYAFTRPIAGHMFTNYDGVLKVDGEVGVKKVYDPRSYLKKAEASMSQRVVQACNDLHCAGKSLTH
FadD28 binding: inhibitors of FadD28 bisubstrate probe binding, primary screen, biochemical, fluorescence polarization, single point | Mycobacterium tuberculosis FadD28 fatty-acid-AMP ligase | inhibition, % at 12.5 µM | hit rate 0.22% among 360,000; in the data active means inhibition above about 8.5%, passing the limit was not always enough
Mtb BioA inh: M. tuberculosis BioA enzyme inhibitors, primary screen, biochemical, plate reader, single point, HTS. hit rate 0.096% among 360,000. inhibition, % at 9.99 µM. purified M. tuberculosis BioA enzyme; in the data active means inhibition above about 40%
SARS 3CLpro inh: SARS-CoV 3CLpro protease inhibitors, primary screen, biochemical, quenched FRET | recombinant SARS-CoV 3CLpro, quenched FRET peptide cleavage | inhibition, % at 6 µM | hit rate 0.14% among 290,000; in the data active means inhibition above about 12%
Of the large screens only hits and unclear results are named; the others gave an inactive call.

CNC(=O)C[C@@H]1CC[C@H]2[C@@H](COc3ccc(NC(=O)Nc4cccc(F)c4)cc3C(=O)N2C)O1	none (no result: GDH-TPI inh, FBA Mtb inh, FadD28 binding, SARS 3CLpro inh)
CN1CCN(C(=O)c2cc3c(=O)n4ccccc4nc3s2)CC1	FBA Mtb inh active
COc1cc(N/C=C(\C(C)=O)c2ccccc2)cc(OC)c1	GDH-TPI inh 44 (no result: Mtb BioA inh)
O=C(NN=Cc1ccc(N(CCCl)CCCl)cc1)C(=O)c1c[nH]c2ccccc12	GDH-TPI inh 43 (no result: SARS 3CLpro inh)
COc1ccccc1N1C(=O)c2ccccc2NC1c1ccncc1 (configuration not stated)	none
CCOC(=O)c1ccc(-c2ccc(CO)o2)cc1	FBA Mtb inh active (no result: Mtb BioA inh)
COc1ccc(-c2oc3ccc(N4CCOCC4)cc3c2C#CC2(O)CCCCC2)cc1	FBA Mtb inh 67.7 (no result: SARS 3CLpro inh)
C[C@@H]1CN([C@H](C)CO)C(=O)c2cc(NS(=O)(=O)c3cccs3)ccc2O[C@H]1CN(C)Cc1ccc2c(c1)OCO2	none (no result: GDH-TPI inh, FBA Mtb inh, FadD28 binding, SARS 3CLpro inh)
CCC(=O)N1N=C(c2cccs2)CC1c1ccco1 (configuration not stated)	none (no result: Mtb BioA inh)
Cc1c(Cc2ccccc2)c(=O)oc2cc(OCC(=O)N3CCC(C(=O)O)CC3)ccc12	GDH-TPI inh 32, FBA Mtb inh 148
O=C(NCC1CC1)[C@@H]1[C@@H](CO)[C@@H]2Cn3c(ccc(-c4ccc(F)cc4)c3=O)[C@H]1N2	none (no result: GDH-TPI inh, FBA Mtb inh, FadD28 binding, SARS 3CLpro inh)
CC(=O)c1ccc(N2CCN(C(=O)c3nn(C)c4c3CS(=O)(=O)c3ccccc3-4)CC2)cc1	GDH-TPI inh 41
CC(C)Cc1[nH]c(=O)c(C#N)c2c1COC(C)(C)C2	GDH-TPI inh 31.0
O=C(Nc1cccc(-c2csc(Nc3ccc(Cl)cc3)n2)c1)c1cc([N+](=O)[O-])cc(C(F)(F)F)c1	GDH-TPI inh 41 (no result: SARS 3CLpro inh)
COc1ccccc1CNC(=O)C[C@H]1CC[C@H]2[C@H](COc3ccc(NC(=O)Nc4ccc(F)c(F)c4)cc3C(=O)N2C)O1	none (no result: GDH-TPI inh, FBA Mtb inh, FadD28 binding, SARS 3CLpro inh)
Cc1ccc(NC(=O)/C(=C\c2ccc3c(c2)OCO3)NC(=O)c2ccco2)cc1	GDH-TPI inh 40
CCn1cc(CN2CCC(C(=O)Nc3ccc(Oc4cccnc4)cc3)CC2)c(C)n1	FadD28 binding 13
Cc1c(CC(=O)NCCCO)c(=O)oc2cc3c(cc12)CCC(C)(C)O3	FBA Mtb inh 183
COc1cc(/C=N/NC(=O)c2ccc3nc[nH]c3c2)ccc1O	GDH-TPI inh 59 (no result: Mtb BioA inh)
COc1ccc(CN(C)C[C@H]2OCCCC[C@H](C)Oc3ccc(NC(=O)Nc4ccccc4)cc3C(=O)N([C@H](C)CO)C[C@H]2C)cc1	none (no result: GDH-TPI inh, FBA Mtb inh, FadD28 binding, SARS 3CLpro inh)
CC1=CC(c2ccc(Cl)cc2)n2nc(N3C(=O)CCC3=O)nc2N1 (configuration not stated)	FBA Mtb inh 167 (no result: Mtb BioA inh)
O=C(N/N=C\c1c[nH]c2ccccc12)c1ccc(O)cc1	GDH-TPI inh 32
CC(C)OC(=O)/C(=C\C=C\c1ccccc1)NC(=O)c1ccccc1	GDH-TPI inh 46
Cc1ccccc1NC(=O)C1CCCN(S(=O)(=O)c2ccc(-n3cnnn3)cc2)C1 (configuration not stated)	none (no result: Mtb BioA inh)
COc1cccc(C2=N/C(=C\N(C)C)C(=O)O2)c1	GDH-TPI inh 37.3
CCOC(=O)c1oc2ccccc2c1NC(=O)CN1CCN(C)CC1	none
Cc1ccc(S(=O)(=O)Nc2ccc3c(c2)C(=O)N([C@@H](C)CO)C[C@@H](C)[C@@H](CN(C)C)O3)cc1	none (no result: GDH-TPI inh, FBA Mtb inh, FadD28 binding, SARS 3CLpro inh)
Oc1cccc(Nc2ncnc3ccccc23)c1	none (no result: Mtb BioA inh)
Cc1cc(C(=O)N/N=C/C=C/c2ccccc2)c(C)o1	GDH-TPI inh 32 (no result: Mtb BioA inh)
Cc1cc(NCCOCCO)n2c(nc3ccccc32)c1C#N	FBA Mtb inh active
CCN(CC)c1ccc2cc(NC(=O)CCC(=O)O)c(=O)oc2c1	FBA Mtb inh 31 (no result: Mtb BioA inh)
COc1ccc(CC(=O)N/N=C/c2ccc(-c3ccc(F)cc3)o2)cc1OC	GDH-TPI inh 45
CCOC(=O)C1CCN(C(=O)c2cc3ccc(OC)cc3[nH]2)CC1	none (no result: FadD28 binding)
O=C(NC1CCCCC1)N[C@@H]1C=C[C@H](CC(=O)N2CCOCC2)O[C@@H]1CO	none (no result: GDH-TPI inh, FBA Mtb inh, FadD28 binding, SARS 3CLpro inh)
COc1ccc2c(c1)C(=O)[C@H](O)[C@@H](c1ccc(OC)c(Br)c1)O2	none (no result: GDH-TPI inh, FBA Mtb inh, FadD28 binding, Mtb BioA inh)
COc1ccc(S(=O)(=O)Nc2cccc3c2O[C@@H](CN(C)Cc2ccc(C(F)(F)F)cc2)[C@H](C)CN([C@@H](C)CO)C3=O)cc1	none (no result: GDH-TPI inh, FBA Mtb inh, FadD28 binding, SARS 3CLpro inh)
N#C/C(=N\Nc1ccc(Cl)cc1)C(=O)c1ccccc1	GDH-TPI inh 31
Nc1cc2sc(-c3ccc(C(=O)O)cc3)nc2cc1Cl	FBA Mtb inh 139
O=C1CCCc2nc(N3CCCCC3)sc21	GDH-TPI inh 32
Nc1ccccc1C(=O)N=Nc1[nH]c(N)c2ccccc12	none (no result: Mtb BioA inh)
CCn1c(=S)sc2c(=O)n(-c3ccccc3)c(SCC(=O)NCc3ccco3)nc21	GDH-TPI inh 38
COc1ccc(/C=C2\SC(=O)N(CC(=O)N(C)C3CCS(=O)(=O)C3)C2=O)cc1 (configuration not stated)	GDH-TPI inh 34
COc1ccc(CN(C)C[C@H]2OCCCC[C@H](C)Oc3ccc(NC(=O)c4ccccc4)cc3C(=O)N([C@H](C)CO)C[C@@H]2C)cc1	none (no result: GDH-TPI inh, FBA Mtb inh, FadD28 binding, SARS 3CLpro inh)
O=C1c2ccccc2NC(c2ccncc2)N1c1ccccn1 (configuration not stated)	FBA Mtb inh 54
Cc1noc(C)c1S(=O)(=O)Nc1ccc2c(c1)CC(=O)N([C@H](C)CO)C[C@@H](C)[C@H](CN(C)Cc1ccc(C(F)(F)F)cc1)O2	none (no result: GDH-TPI inh, FBA Mtb inh, FadD28 binding, SARS 3CLpro inh)
CCOc1ccc(NC(=O)CN2CCN(CC(=O)Nc3cccc(F)c3)CC2)cc1	FBA Mtb inh 153
C[C@@H]1CN([C@H](C)CO)C(=O)c2cccc(NC(=O)c3nc4ccccc4s3)c2O[C@H]1CN(C)S(=O)(=O)c1cccs1	none (no result: GDH-TPI inh, FBA Mtb inh, FadD28 binding, SARS 3CLpro inh)
COCCn1c(=NC(=O)/C=C/c2cccs2)sc2cc(NC(C)=O)ccc21	GDH-TPI inh 31
CCOC(=O)c1sc(NC(=O)c2ccc(C)s2)cc1C	GDH-TPI inh 43
C[C@@H]1CCCCO[C@H](CN(C)S(=O)(=O)c2cccs2)[C@@H](C)CN([C@@H](C)CO)C(=O)c2cc(NS(=O)(=O)c3cn(C)cn3)ccc2O1	none (no result: GDH-TPI inh, FBA Mtb inh, FadD28 binding, SARS 3CLpro inh)
NC(=O)C1CCN(C(=O)c2ccc3nc(-c4ccccc4)c(-c4ccccc4)nc3c2)CC1	FBA Mtb inh 65.9
O=C(C[C@H]1CC[C@H]2[C@@H](COC[C@@H](O)CN2Cc2cc(F)ccc2F)O1)NCc1ccc(Oc2ccccc2)cc1	none (no result: GDH-TPI inh, FBA Mtb inh, FadD28 binding, SARS 3CLpro inh)
CCOC(=O)c1oc2cc(O)ccc2c(=O)c1-c1csc(C)n1	none
N#Cc1nc(Cc2cccc3ccccc23)oc1NCc1ccco1	none
Cc1c(/C=N/NC(=O)c2ccc(Br)o2)cnn1C	FBA Mtb inh 127
CC(=O)N(C)C[C@H]1Oc2ncc(-c3cccc(C#N)c3)cc2C(=O)N([C@H](C)CO)C[C@H]1C	none (no result: GDH-TPI inh, FBA Mtb inh, FadD28 binding, SARS 3CLpro inh)
CNC(=S)N/N=C/c1ccc(-c2cccc(C(=O)O)c2)o1	GDH-TPI inh 85 (no result: Mtb BioA inh)
COc1ccc(/C=N/Nc2nonc2N)cc1	none
CCC(=O)Nc1ccc2c(c1)C(=O)N(C)C[C@@H](OC)[C@H](C)CN(C(=O)NC(C)C)[C@@H](C)CO2	none (no result: GDH-TPI inh, FBA Mtb inh, FadD28 binding, SARS 3CLpro inh)
